Article PMC5349851, “Combinatorial bZIP dimers display complex DNA-binding specificity landscapes”

Tests used:
Test in all cases: SELEX-seq (CSI, HT-SELEX, round 3); SELEX-seq: 1x PBS (10 mM phosphate, 137 mM NaCl, 2.7 mM KCl) pH 7.6, 2.5 mM DTT, 50 ng/ul poly dI-dC, 0.1% BSA, 50 nM biotinylated bZIP (1:3 with partner for heterodimers), 100 nM library, room temperature, 1 h, 3 rounds; high values mean tight binding
Conditions in all cases: protein: recombinant;recombinant; copies: 1;1; dsDNA, one strand shown
[1] = molecular target: ATF6B;ATF6B (Homo sapiens;Homo sapiens, UniProt Q99941;Q99941 316-391;316-391, |)
[2] = molecular target: ATF6;ATF6 (Homo sapiens;Homo sapiens, UniProt P18850;P18850 297-371;297-371, |)
[3] = molecular target: T1, CREB1;CREB1 (Homo sapiens;Homo sapiens, UniProt P16220;P16220 260-327;260-327, |)
T1 sequence 1: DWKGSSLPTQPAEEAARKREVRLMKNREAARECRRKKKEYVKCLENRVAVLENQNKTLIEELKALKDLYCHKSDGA
T1 sequence 2: T1 sequence 1

[4] = molecular target: T2, CREB3;CREB3 (Homo sapiens;Homo sapiens, UniProt O43889;O43889 141-221;141-221, |)
T2 sequence 1: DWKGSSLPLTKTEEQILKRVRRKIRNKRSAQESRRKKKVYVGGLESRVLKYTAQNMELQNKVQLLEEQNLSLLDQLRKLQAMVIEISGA
T2 sequence 2: T2 sequence 1

[5] = molecular target: ATF5;ATF6B (Homo sapiens;Homo sapiens, UniProt Q9Y2D1;Q99941 199-275;316-391, |)
[6] = molecular target: T3, ATF5;CREBZF (Homo sapiens;Homo sapiens, UniProt Q9Y2D1;Q9NS37 199-275;195-272, |)
T3 sequence 1: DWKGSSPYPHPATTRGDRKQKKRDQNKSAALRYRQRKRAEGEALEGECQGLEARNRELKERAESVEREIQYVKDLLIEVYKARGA
T3 sequence 2: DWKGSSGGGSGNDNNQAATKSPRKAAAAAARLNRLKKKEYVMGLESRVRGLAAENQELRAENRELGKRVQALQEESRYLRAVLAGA

ATF6B;ATF6B, sequence (Q99941 other isoform, or with tags, fused parts or gaps |, chain 1 of 2): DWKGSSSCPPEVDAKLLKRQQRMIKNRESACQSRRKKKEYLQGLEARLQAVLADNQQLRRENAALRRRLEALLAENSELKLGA
ATF6B;ATF6B, sequence (Q99941 other isoform, or with tags, fused parts or gaps |, chain 2 of 2): as the sequence (Q99941 other isoform, or with tags, fused parts or gaps |, chain 1 of 2) above
ATF5;ATF6B, sequence (Q99941 other isoform, or with tags, fused parts or gaps |): as the sequence (Q99941 other isoform, or with tags, fused parts or gaps |, chain 1 of 2) above
ATF6;ATF6, sequence (P18850 other isoform, or with tags, fused parts or gaps |, chain 1 of 2): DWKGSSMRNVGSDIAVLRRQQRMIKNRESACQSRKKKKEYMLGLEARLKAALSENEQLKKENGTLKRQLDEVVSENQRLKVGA
ATF6;ATF6, sequence (P18850 other isoform, or with tags, fused parts or gaps |, chain 2 of 2): as the sequence (P18850 other isoform, or with tags, fused parts or gaps |, chain 1 of 2) above

Row | Sequence | binding signal [1] | binding signal [2] | binding signal [3] | binding signal [4] | binding signal [5] | binding signal [6]
1 | ATGACGTAAT | 0.00248 relative CSI intensity (max = 1) | 0.0093 relative CSI intensity (max = 1) | 0.00977 relative CSI intensity (max = 1) | 0.0113 relative CSI intensity (max = 1) | 0.0108 relative CSI intensity (max = 1) | 0.0175 relative CSI intensity (max = 1)
2 | CCTGACGTCA | 0.00121 relative CSI intensity (max = 1) | 0.00545 relative CSI intensity (max = 1) | 0.0218 relative CSI intensity (max = 1) | 0.0218 relative CSI intensity (max = 1) | 0.0183 relative CSI intensity (max = 1) | 0.0084 relative CSI intensity (max = 1)
3 | ATGACGTCAT | 0.0846 relative CSI intensity (max = 1) | 0.437 relative CSI intensity (max = 1) | 0.577 relative CSI intensity (max = 1) | 0.325 relative CSI intensity (max = 1) | 1 relative CSI intensity (max = 1) | 1 relative CSI intensity (max = 1)
4 | ATGACGGAAT | – | – | – | – | – | 0.0025 relative CSI intensity (max = 1)
5 | ATGACGCAAT | – | 0.00207 relative CSI intensity (max = 1) | – | 0.00195 relative CSI intensity (max = 1) | 0.00498 relative CSI intensity (max = 1) | 0.0123 relative CSI intensity (max = 1)
6 | ATGATGCAAT | – | – | – | – | 0.0122 relative CSI intensity (max = 1) | 0.00335 relative CSI intensity (max = 1)
